Screening data: PubChem, National Center for Advancing Translational Sciences (NCATS)
DRD3 agonist = D3 dopamine receptor (human) agonism | max activation, % | AID 652048 | D3R DiscoveRx beta-arrestin cells, luminescence, 90 min | P35462 | actives 0.58% (n = 410,000); in the data active = max activation above about 30%; also: 0% is about no effect
Target sequence (P35462 whole entry, looked up): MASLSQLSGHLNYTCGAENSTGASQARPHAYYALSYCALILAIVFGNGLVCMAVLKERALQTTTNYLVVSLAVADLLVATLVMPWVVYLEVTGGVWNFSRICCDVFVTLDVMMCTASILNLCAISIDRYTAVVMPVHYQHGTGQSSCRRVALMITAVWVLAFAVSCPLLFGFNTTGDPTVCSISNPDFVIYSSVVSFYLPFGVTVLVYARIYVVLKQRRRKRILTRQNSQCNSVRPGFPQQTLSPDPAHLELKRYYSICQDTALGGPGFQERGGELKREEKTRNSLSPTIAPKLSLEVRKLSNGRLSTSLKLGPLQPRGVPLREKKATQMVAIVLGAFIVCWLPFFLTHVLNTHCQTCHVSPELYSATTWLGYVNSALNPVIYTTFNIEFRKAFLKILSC
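Cells at 1500/well, incubated overnight, then treated with pinned compounds (dopamine as control) for 90 min at 37 degrees C. DiscoveRx reagent added for 30 - 60 minutes at room temperature; luminescence read.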
IL1B secr inh = inhibitors of inflammasome signaling (IL-1 beta secretion) | actives 4.7% (n = 360,000) | THP-1 LPS/ATP IL-1B secretion, AlphaLISA, 16 h; hits give low values | activity change, % at 57.5 µM; in the data active = activity change below about -50%; inconclusive = mostly about -30% to -49%; also: % is scaled to controls: 0 for no effect and ±100 for the full control effect
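Secreted IL-1B measured by AlphaLISA bead assay after 16 h compound exposure of THP-1 cells; compounds (final up to 57.5 uM) added 1 h before LPS (250 ng/mL) and ATP (1.25 mM) stimulation; lower signal means less secretion.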
D3 antag = D3 dopamine receptor (human) antagonism; AID 652054; max response, negative = inhibition, %; D3R cells, DiscoveRx beta-arrestin luminescence, antagonist mode; hits give low values; actives 2.5% (n = 360,000); in the data active = max response below about -50%; inconclusive = no clear call, values can overlap the other calls; also: % is scaled to controls: 0 for no effect and ±100 for the full control effect
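Cells expressing the human receptor were seeded at 1500 cells/well, incubated overnight at 37 degrees C in 5% CO2, then exposed to library compounds with dopamine controls for 90 minutes at 37 degrees C before luminescent detection.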
ClpP mod = qHTS Assay for Activators of ClpP; ATP-dependent Clp protease proteolytic subunit (Bacillus subtilis (strain 168)), P80244; purified B. subtilis ClpP, FRET peptide cleavage, 20 min; Potency, µM (top dose mostly 57.5 µM), for inactives: top-dose activity change, negative = active; actives 1.9% (n = 340,000); AID 651965, 2013; active = well fitted falling curve with a large enough effect; inconclusive = small, poorly fitted or top-dose-only effect; inactive = no such curve, though single readings can be large or run the other way; also: potency is read from the fitted curve at half-maximal effect; the source files actives as falling curves though it sought activators and does not explain the sign; nearly all actives have a fitted effect of over 65% in size
Target sequence (P80244 whole entry, looked up): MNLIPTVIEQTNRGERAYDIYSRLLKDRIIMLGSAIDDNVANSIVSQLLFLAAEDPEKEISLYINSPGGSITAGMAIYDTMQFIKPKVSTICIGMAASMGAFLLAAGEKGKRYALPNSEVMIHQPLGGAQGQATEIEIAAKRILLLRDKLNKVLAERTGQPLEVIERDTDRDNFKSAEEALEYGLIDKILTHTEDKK
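Purified B. subtilis ClpP, 10 microg/mL final in Tris/HCl pH8 with KCl, BSA, glycerol and Tween-20, cleaved an Abz/nitrotyrosine-quenched decapeptide. Fluorescence (ex 320, em 430) was read at 0 and 20 min at room temperature. Delta was normalized to 5.8 microM ADEP and DMSO/no-enzyme controls.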
DT40 TDP1 no CPT = qHTS for Inhibitors of human tyrosyl-DNA phosphodiesterase 1 (TDP1): qHTS in cells in absence of CPT | DT40 Tdp1-/- hTDP1 cells, no CPT, ATP luminescence, 48 h | Potency, µM (titrated, usually from 46.2 µM), for the others: top-dose activity change, negative = growth inhibition, actives largely listed as inhibitors | actives 15% (n = 420,000); also: potency is read from the fitted curve at half-maximal effect; % is scaled to controls: 0 for no effect and ±100 for the full control effect; nearly all actives have a fitted effect of over 55% in size
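Stably hTDP1-transfected Tdp1-null chicken DT40 cells were treated with library compounds minus camptothecin and grown for at least 48 hr at 37 °C, after which cellular ATP was quantified by luminescence.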
DT40 TDP1 CPT = growth inhibition of DT40 Tdp1-/-;hTDP1 cells with camptothecin (screen for TDP1 inhibitors); chicken DT40 Tdp1-/-;hTDP1 cells + 20 nM CPT, ATP luminescence, 48 h; Potency, µM (highest dose often 46.2 µM), for inactives: top-dose activity change, negative = growth inhibition, most hits filed as inhibitors; actives 12% (n = 420,000); also: potency is read from the fitted curve at half-maximal effect; % is scaled to controls: 0 for no effect and ±100 for the full control effect; nearly all actives have a fitted effect of over 55% in size
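Chicken DT40 Tdp1-/- cells complemented with human TDP1, 400 cells/well, exposed to compounds plus 20 nM camptothecin for at least 48 h at 37 C; viability read as ATP content by CellTiter-Glo luminescence.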
* hit, by the source's call; ? = inconclusive; . = no result shown; ! = not active in a repeat. Hits are enriched below; roughly 21% of the tested compounds scored in any of these assays. Unless noted, calls follow the shape of the dose curve; as a rule, active = well fitted inhibition curve with a large enough effect; inconclusive = small, poorly fitted or top-dose-only effect; inactive = flat fitted curve, though single readings scatter.

SMILES	DRD3 agonist	IL1B secr inh	D3 antag	ClpP mod	DT40 TDP1 no CPT	DT40 TDP1 CPT
COc1cccc(CNCCO)c1OCc1ccccc1	1.5	-27.7	6.3	.	-29.0%	1.5%
O=C(OCCN1CCOCC1)c1ccc(OCCN2CCOCC2)cc1	0.9	-10.6	9.6	?	-0.8%	3.2%
CCOc1cc(C(=O)NC2CCCCCCC2)cc(OCC)c1OCC	-23.5	-17.2	-25.8	0.7%	?	-15.2%
O=C1c2cc3ccccc3c(-c3ccccc3)c2C(=O)N1c1ccccn1	-8.4	5.2	14.0	31.6µM*	-29.0%	-7.7%
Cc1nc(C)c(C(=O)N/N=C/c2cc(Br)ccc2O)s1	16.1	118.6	28.7	3.5%	3.66µM*	4.61µM*
O=C(CCOc1ccccc1)N(Cc1cccnc1)c1nc2c(F)cccc2s1	-11.4	.	.	-2.9%	7.31µM*	13µM*
CCOC(=O)CNC(=O)CN1CCCN(S(=O)(=O)c2ccc(Br)s2)CC1	0.1	-9.9	-2.8	-2.5%	?	-24.1%
CCc1ccc(CNC(=O)CCc2c(C)nn(-c3ccc(N4CCCCC4)nn3)c2C)cc1	-7.4	.	.	-2.2%	?	?
O=C1c2ccccc2NC(c2ccc(O)cc2)N1Cc1ccco1 (centres undefined)	0.3	-3.2	-18.7	31.6µM*!	?	-2.0%
COc1ccccc1C(=O)N=Nc1c(O)[nH]c2ccc([N+](=O)[O-])cc12	-5.9	23.0	-1.0	-0.4%	23.1µM*	?
CCN(C1CCCCC1)S(=O)(=O)c1ccc(-n2cnnn2)c(C)c1	6.9	7.3	-4.1	0.9%	-15.1%	21.4%
CCCC(O)(CCN1CCOCC1)c1ccc(Br)cc1 (centres undefined)	-5.8	24.8	?	-2.3%	?	?
CCOCCCNS(=O)(=O)c1ccc(NC(=O)CN2C(=O)c3ccccc3C2=O)cc1	-8.6	-19.2	1.3	.	5.3%	-2.9%
Nc1nc(-c2ccccc2)cc(-c2ccccc2O)n1	-2.8	-60.7*	13.7	-0.7%	?	?
CCOc1ccccc1CNS(=O)(=O)c1ccc2c(c1)CCCN2C(C)=O	-1.8	.	.	0.0%	?	?
COc1ccc2nc(N(CCN(C)C)C(=O)c3ccc4ccccc4c3)sc2c1	-1.9	-23.8	-62.7*	3.8%	-4.5%	4.1%
COc1ccc(N2CCN(c3cc(C)c4ccc(O)cc4n3)CC2)cc1	-0.7	3.4	30.7	-8.7%	?	-26.4%
COCCNC(=O)C(c1ccc(C)cc1)N(Cc1ccccc1)C(=O)CCC(=O)Nc1ccccn1 (centres undefined)	-4.1	-10.8	-7.8	.	-23.0%	8.2%
O=C(CNS(=O)(=O)/C=C/c1ccccc1)OC1CCOC1=O (centres undefined)	2.5	1.2	1.9	.	-6.5%	-18.9%
CC1CCCC(NC(=O)CN2CCN(S(=O)(=O)c3ccc(Br)s3)CC2)C1C (centres undefined)	1.9	?	6.3	-2.4%	18.4µM*	?
CN(c1ccccc1)S(=O)(=O)c1cc(C(=O)c2nccn2C)ccc1Cl	1.0	-22.0	18.7	-1.6%	16.4µM*	?
O=C1C=C(c2cccc(Cl)c2O)C[C@@H](c2ccc(Cl)cc2)C1	0.7	-0.8	-0.7	-4.1%	?	?
CS(=O)(=O)NCC(c1ccco1)N1CCN(c2ccccc2)CC1 (centres undefined)	-17.7	.	.	0.6%	-15.6%	-12.0%
CC1CC(C)CN(CC(O)COCc2ccccc2)C1 (centres undefined)	-1.4	5.5	2.0	.	7.7%	16.5%
CCOC(=O)Nc1ccc2c(c1)Cc1cc([N+](=O)[O-])ccc1-2	1.4	-8.7	-2.7	0.5%	?	?
SMILES	DRD3 agonist	IL1B secr inh	D3 antag	ClpP mod	DT40 TDP1 no CPT	DT40 TDP1 CPT
CCOc1ccccc1N1C(=O)c2ccccc2N/C1=C\N1CCN(C(=O)c2ccco2)CC1	.	.	.	2.5%	?	-23.4%
COc1ccc(CCNC(=O)c2cc(C(=O)c3cc(Cl)ccc3O)cn(CCc3ccc(OC)cc3)c2=O)cc1	-3.4	-25.5	40.1	-0.4%	10.3µM*	10.3µM*
COC(=O)c1ccc(NC(=O)CSc2nnc3c4ccccc4n(C(C)C)c3n2)cc1	4.8	.	.	-0.5%	.	.
CCN1CCN(c2cc(C)c3cc(NC(=O)c4cc(OC)c(OC)c(OC)c4)ccc3n2)CC1	-25.6	.	.	?	?	?
COc1cccc(C2CC(=O)Nc3cc(OC)c(OC)c(OC)c32)c1OC(C)C (centres undefined)	1.5	.	.	1.2%	?	?
CCOc1ccc(CCN2C(=O)C(=O)N([C@@H](CC(C)C)CN3CCC[C@H]3CN3C(=O)C(=O)NC[C@@H]3Cc3ccc(O)cc3)C[C@@H]2CC(C)C)cc1	6.8	-53.7*	19.8	-0.6%	?	?
O=C(NCC1CCCO1)c1cccc2c1C(=O)c1ccc(N3CCC(Cc4ccccc4)CC3)cc1S2(=O)=O (centres undefined)	49.7*	43.0	133.8	-0.7%	20.6µM*	?
COC(=O)C(=Cc1ccncc1)c1cccc2ccccc12	-14.4	0.0	-21.7	-1.9%	13µM*	6.51µM*
CC(C)C[C@@H](CN1CCCC1CN1C(=S)NC[C@@H]1Cc1ccccc1)N1C[C@H](Cc2ccccc2)N(CC2CCCCCC2)C1=S (some centres undefined)	-4.4	41.5	0.0	0.3%	?	10.3µM*
COc1ccc(N=C/C=C2\C=C(c3ccccc3)OC(C)(C)O2)cc1	0.5	-1.3	-8.6	-6.1%	?	16.4µM*
Cc1ccc(-c2ccc(=O)n(CC(=O)NCC3COCCO3)n2)cc1 (centres undefined)	0.7	-4.0	12.1	.	5.6%	0.7%
O=C(CC(CC(=O)c1ccccc1)c1ccccn1)c1ccccc1	-7.8	3.3	25.6	.	14.6µM*	?
CCCCCOc1ccc(NC(=O)Cn2c(-c3nonc3N)nc3ccccc32)cc1	6.3	.	.	-4.0%	-19.4%	?
CC1(C(=O)NC2CCN(Cc3ccccc3)CC2)CCN1CCc1ccccc1 (centres undefined)	-21.4	-4.9	-85.2*	-1.3%	?	29.1µM*
CC(C)(C)OC(=O)NCc1ccc(CNC(=O)c2nc[nH]c2C(=O)N2CCc3ccccc3C2)cc1	-9.2	6.6	14.2	-0.7%	18.4µM*	?
C/C(=N\Nc1nc(N2CCCCC2)nc(N2CCOCC2)n1)c1ccccc1O	9.2	-86.3*	14.3	.	20.6µM*	?
